Lmaj promast – inhibitors of Leishmania major promastigote growth; 200,000 compounds, 9% hits; Leishmania major promastigotes, resazurin fluorescence viability; inhibition, % at 10 µM; AID 1063; in the data active means inhibition above about 50%;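 further: promastigotes grown with compound for 44 hours at 28 °C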
WT yeast gro inh – growth inhibition of WT yeast, mitochondrial fusion screen. 190,000 compounds, 2.1% hits. mitochondrial fusion phenotypic screen, WT strain. inhibition, % at 10 µM. AID 1362; in the data active means inhibition above about 58%; tested in S. cerevisiae
Arbovirus anti – antivirals against arbovirus infection | arbovirus infection cell-based antiviral screen | inhibition, % at 10 µM | 200,000 compounds, 0.37% hits | AID 1251; in the data active means inhibition above about 30%
CHOP inhibitor – inhibitors of CHOP induction in ER stress response. CHO-K1 CHOP-promoter luciferase, tunicamycin-induced, 15-18 h. inhibition, % at 10 µM. 220,000 compounds, 3.8% hits. AID 2732;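 active means compounds that reduced the stress-induced luciferase reporter signal by more than about 70% of percent inhibition, limit read from the data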;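 further: 0% = tunicamycin plus vehicle and 100% = wells without tunicamycin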
Numbers without * were called inactive; / = no result given. The list is not random: actives were taken first. Their share in the collection is about 12%.

SMILES | Lmaj promast | WT yeast gro inh | Arbovirus anti | CHOP inhibitor
C=CCc1ccccc1OCC(O)CN1CCN(CCN2C(=O)c3cccc4cccc(c34)C2=O)CC1 (configuration not stated) | 100* | 43 | -44 | 86*
COc1cccc(N2CCN(CC(=O)Nc3nc4c(s3)CC(C)CC4)CC2)c1 (configuration not stated) | -1 | 16 | -1 | 56
Cc1c(CCOC(=O)CC23CC4CC(CC(C4)C2)C3)sc[n+]1Cc1ccccc1 | 100* | -11 | -13 | 13
COc1ccccc1N1CCN(C2CCN(C3CCC(c4ccccc4)CC3)CC2)CC1 (configuration not stated) | 99* | 12 | -14 | 15
O=C(Nc1ccc2c(c1)OCO2)c1ccccc1SCC(=O)N1CCCC1 | -3 | 65* | 8 | 5
CCN1/C(=C/c2ccc3cccc(C)c3[n+]2CC)Sc2ccccc21 | 101* | 62* | -37 | 69
CCc1cccc(CC)c1NC(=S)N1CCn2cccc2C1c1ccncc1 (configuration not stated) | 32 | -26 | -4 | -2
OCCN1CCN(c2cc(-c3ccccc3)c3ccccc3n2)CC1 | 69* | 41 | -31 | 18
COc1cc(OC)cc(-c2nc3ccccc3c(=O)n2OC(=O)c2ccccc2C)c1 | -6 | -4 | 7 | 94*
CCCCCCn1c(CN2CCC(C)CC2)nc2c1c(=O)n(C)c(=O)n2C | 3 | 14 | -6 | 76*
CN(CC#CC(O)(c1ccccc1)c1ccccc1)C(C)(C)C | / | / | / | 13
CCC1ON(c2ccccc2)C2c3nc4ccccc4n3CC12 (configuration not stated) | / | / | / | 2
CCCCCCCC(=O)N/N=C(\C)c1cccnc1 | -1 | -6 | 2 | 38
O=C(CC(Nc1ccc(F)cc1)c1ccccc1)c1ccccc1 (configuration not stated) | 27 | 78* | 2 | 52
CCCCC(=O)N(Cc1ccc2c(c1)OCO2)Cc1nc2ccccc2c(=O)[nH]1 | -1 | -11 | -4 | -13
COc1cc(/C=N/NC(=O)Cn2cnc3ccccc3c2=O)ccc1O | / | / | / | 4
CCN(CC)CCCNC(=O)c1ccc(N2CCCCC2)c(NS(=O)(=O)c2ccc(C)cc2)c1 | 99* | -11 | -29 | 12
CC(C)(C)C(=O)/C=c1\s/c(=C\c2ccc(-c3ccc([N+](=O)[O-])cc3)o2)c(=O)n1CC(=O)NC(N)=O | 20 | -3 | -6 | 15
C=CCc1ccccc1OCC(=O)N/N=C/c1ccc(OC(C)=O)cc1OC(C)=O | 98* | -5 | -24 | 73*
Cc1c(C(=O)Nc2ccc(Cc3ccncc3)cc2)cccc1[N+](=O)[O-] | 96* | 13 | -21 | 12
CC(Cc1ccccc1)C(=O)N(C)Cc1cccnc1 (configuration not stated) | 12 | -6 | 3 | -11
Cc1ccccc1OCCNc1cc(N2CCNCC2)ccc1[N+](=O)[O-] | 100* | 33 | -37 | -4
CCOC(=O)/C=C/C(=O)Nc1cccc([N+](=O)[O-])c1 | 0 | 43 | 5 | 48
Cc1nn(-c2nc3ccccc3[nH]2)c(=O)c2ccccc12 | 18 | 91* | -31 | 98*
COc1ccc(C(=O)C(CCCCC(CN(C)C)C(=O)c2ccc(OC)cc2)CN(C)C)cc1 (configuration not stated) | 100* | -5 | -2 | -21
SMILES | Lmaj promast | WT yeast gro inh | Arbovirus anti | CHOP inhibitor
C=C1SC(Nc2c(C)cc(C)cc2C)=NC12CCCCC2 | / | / | / | 53
Cc1ccc(S(=O)(=O)N(CC(=O)NCCC2=CCCCC2)Cc2ccccc2F)cc1 | 40 | 61* | -25 | 27
COc1cccc(/C=N/n2c(C)nc3ccccc32)c1OC | 6 | 62* | 1 | 11
CCCCN=CC1=C(O)CC(c2ccccc2)CC1=O (configuration not stated) | -7 | 5 | 1 | -5
COc1ccc(C(=O)NC(=S)Nc2ccccc2N2CCOCC2)cc1Br | 7 | 46 | 11 | -34
COc1ccc(C(C)(C)C)cc1NC(=O)Nc1ccc2c(c1)OCO2 | 100* | 68* | -1 | 42
c1ccc(NC2=NCCCCS2)cc1 | -3 | -23 | -1 | -8
Cc1ccccc1NS(=O)(=O)c1ccc(NC(=O)CSCc2ccc(Br)cc2)cc1 | 24 | 66* | 6 | 80*
CCCCC(=O)Nc1nc(C)c(-c2csc(Nc3cc(Cl)ccc3OC)n2)s1 | 40 | 6 | -10 | 35
COc1ccc(CCNC(=S)Nc2ccc(C)cc2C)cc1 | 8 | 69* | 0 | 31
CCCCNC(=O)c1ccccc1NC(=O)CN(c1ccccc1)S(=O)(=O)N(C)C | 65* | 8 | -7 | 24
O=C(NCc1cccc(CNC(=O)C(=O)NCc2ccco2)c1)C(=O)NCc1ccco1 | 5 | -10 | 2 | 38
CCc1c(C)sc(NC(=S)N2CC(C)OC(C)C2)c1C(=O)OC (configuration not stated) | 4 | 64* | 24 | 10
CC(C)(C)N1C(=O)c2ccccc2NC(=O)N1Cc1ccc(Br)cc1 | 99* | -5 | 2 | 37
COc1ccccc1N1CCN(c2ncnc3c2oc2ccccc23)CC1 | 14 | 61* | -22 | 53
Cc1ccc(C2CCN(C(=S)Nc3cccc(C)c3)C2)cc1 (configuration not stated) | 5 | 78* | 8 | -6
CSCc1ccc(C(=O)NCc2ccc(C)cc2)cc1 | -3 | -3 | 2 | -43
O=C(CCSCCc1ccccn1)Nc1ccc(Br)cn1 | -7 | 3 | 2 | 14
CCCCn1c(=N)n(CC(O)COc2cccc(C)c2)c2ccccc21 (configuration not stated) | 100* | -10 | -38 | 40
Cc1c(Cl)c(=O)oc2cc(OCC(=O)NCc3cccs3)ccc12 | 62* | -18 | 5 | 35
CC(C)[C@H](Nc1ccc(S(=O)(=O)N2CCOCC2)cc1[N+](=O)[O-])C(=O)OCC(=O)N(C(C)C)C(C)C | 82* | -2 | -3 | -18
CC1=CC(C)(C)Nc2ccc(OS(=O)(=O)c3ccc(C)cc3)cc21 | 94* | 21 | -1 | 8
COCC(C)n1c(SCC(=O)N(C)C2CCS(=O)(=O)C2)nc2ccccc2c1=O (configuration not stated) | -4 | -14 | 1 | -1
COc1ccc(CN2CCN(C(=O)c3cccnc3)CC2)cc1Br | -5 | -11 | 3 | -1
S=C(NNc1cccc(Cl)c1)NC1CCCCC1 | 31 | 61* | -15 | 51
CC(=O)NNC(=S)NC(=O)C(c1ccccc1)c1ccccc1 | -1 | -8 | -28 | 39
O=C(c1ccc(-c2ccc([N+](=O)[O-])cc2)o1)N1CCCCC1 | 100* | 40 | -2 | -22
O=S(=O)(Nn1cnnc1)c1ccc(F)cc1 | -4 | 6 | 4 | 9
CC1CCCC(NC(=O)COC(=O)c2cccc(NS(=O)(=O)/C=C/c3ccccc3)c2)C1C (configuration not stated) | 53* | -14 | -2 | 39
